Our source for the outcome and AC50 values is PubChem BioAssay (EPA / NIEHS).

What is called AC50 is the midpoint of the concentration-response curve, whichever way the signal moves.

Results filed as inconclusive are left out. Activity calls are given as the source filed them. The calls were made as follows: active = hit-call score of the fitted dose curve at least 0.9, where 1 is the maximum; inconclusive = response in the unintended direction; inactive = score below 0.9.

This experiment in a line: ACEA_AR_agonist_AUC_viability: ACEA Biosciences xCELLigence Real-Time Cell Analysis on Androgen Receptor Agonism for Viability (AID 2283775).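 As to AC50: viability read 80 hours after compound addition.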 Put shortly:
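Viability endpoint from xCELLigence impedance in 22Rv1 prostate cells at 80 h. Eight-point series, 100 uM maximum final.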
`O=C1CCCCCN1`: the molecule was called inactive.

Turning to `CC(C)CCCCCCCOC(=O)CCCCC(=O)OCCCCCCCC(C)C`, the call was inactive.

`O=C1CCC(N2C(=O)c3ccccc3C2=O)C(=O)N1` (stereo not given): the outcome was inactive.

Take `CC(O)CN(CCN(CC(C)O)CC(C)O)CC(C)O` (stereo not given): the call was inactive.

On to `CCC(C)(C)C(=O)O[C@H]1C[C@@H](C)C=C2C=C[C@H](C)[C@H](CC[C@@H]3C[C@@H](O)CC(=O)O3)[C@H]21`, for which the AC50 was 29.9 µM (active).

For the molecule `CC(C)(O)c1coc(S(=O)(=O)NC(=O)Nc2c3c(cc4c2CCC4)CCC3)c1`, the outcome was inactive.

In the case of `CC[C@H](C)C(=O)O[C@H]1C[C@@H](C)C=C2C=C[C@H](C)[C@H](CC[C@@H]3C[C@@H](O)CC(=O)O3)[C@H]21`, the result was inactive.

With `CCOCCO`, the result was inactive.

As to `COCCOc1cc2cc(C(=O)NC3CCN(C(C)C)CC3)n(CC(=O)Nc3ccc(Cl)cn3)c2cn1`, the AC50 was 40.9 µM (active).

Turning to `C1=CCCC=CCCC=CCC1`, the call was inactive.

As for `Cc1ccc(N)cc1O`, the AC50 is 89.7 µM (active).

Take `Nc1ccc(Nc2ccccc2)cc1`: the AC50 was 93 µM (active).

As for `On1ccccc1=S`, the AC50 is 9.92 µM (active).

In the case of `Cc1ccc(C)c(O)c1`, the call was inactive.

In the case of `O=c1n(CC2CO2)c(=O)n(CC2CO2)c(=O)n1CC1CO1` (stereo not given), the half-maximal activity concentration (AC50) is 0.571 µM (active).

As for `Oc1ccc2c(c1)-c1ccccc1C2`, the AC50 was 50 µM (active).

On to `Cn1c(=O)c2c(ncn2C)n(C)c1=O`, for which the outcome was inactive.

On to `C1N2CN3CN1CN(C2)C3`, for which the molecule was classed as inactive.

Regarding `COc1cccc(-c2ccc(/C=C\CN3CCCCCC3)cc2Cl)c1`, the AC50 was 62.7 µM (active).

Turning to `Cn1cnc([N+](=O)[O-])c1Sc1ncnc2nc[nH]c12`, the AC50 was 1.15 µM (active).
